What was measured:
Test in all cases: DAPPL (digital affinity profiling via proximity ligation, sequencing); 10 mM Tris-HCl pH 7.5, 50 mM NaCl, 1 mM DTT, 4% glycerol, room temperature, 30 min; GST-TFs on glutathione beads, 16-mer random dsDNA library, 0.1% formaldehyde crosslink after washing; high values mean tight binding
Details in all cases: protein: recombinant; tags: N-terminal GST; dsDNA, one strand shown
ELK1 = target: T1, ELK1 (Homo sapiens, UniProt P19419 1-428)
T1 sequence: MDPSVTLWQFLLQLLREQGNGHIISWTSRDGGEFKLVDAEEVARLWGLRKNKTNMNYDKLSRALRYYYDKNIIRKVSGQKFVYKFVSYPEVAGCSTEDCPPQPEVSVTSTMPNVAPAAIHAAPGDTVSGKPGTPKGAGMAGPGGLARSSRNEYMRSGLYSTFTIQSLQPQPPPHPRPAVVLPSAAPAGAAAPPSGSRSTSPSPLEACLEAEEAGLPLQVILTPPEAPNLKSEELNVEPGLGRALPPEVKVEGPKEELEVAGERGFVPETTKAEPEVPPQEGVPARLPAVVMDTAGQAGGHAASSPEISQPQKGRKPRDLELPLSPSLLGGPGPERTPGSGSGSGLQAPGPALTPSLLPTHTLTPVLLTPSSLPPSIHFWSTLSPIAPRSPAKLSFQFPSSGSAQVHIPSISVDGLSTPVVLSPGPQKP
Summary of the method: (§1)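 A tag-only sample was pooled with DNA-barcoded human transcription factors that had been expressed in yeast as GST fusions and captured on glutathione beads. The pools were incubated for 30 min at room temperature with 200 nmole of a random double-stranded 16-mer DNA library in Tris/NaCl/DTT/glycerol buffer, then washed, crosslinked with 0.1% formaldehyde, proximity-ligated (BsaI/T4 ligase, 1 h, 37 °C), PCR-amplified and sequenced on an Illumina NextSeq500. Binding signal is each hexamer's read frequency for a factor divided by its frequency for the tag-only sample.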

GABPA = target: T2, GABPA (Homo sapiens, UniProt Q06546 1-454)
T2 sequence: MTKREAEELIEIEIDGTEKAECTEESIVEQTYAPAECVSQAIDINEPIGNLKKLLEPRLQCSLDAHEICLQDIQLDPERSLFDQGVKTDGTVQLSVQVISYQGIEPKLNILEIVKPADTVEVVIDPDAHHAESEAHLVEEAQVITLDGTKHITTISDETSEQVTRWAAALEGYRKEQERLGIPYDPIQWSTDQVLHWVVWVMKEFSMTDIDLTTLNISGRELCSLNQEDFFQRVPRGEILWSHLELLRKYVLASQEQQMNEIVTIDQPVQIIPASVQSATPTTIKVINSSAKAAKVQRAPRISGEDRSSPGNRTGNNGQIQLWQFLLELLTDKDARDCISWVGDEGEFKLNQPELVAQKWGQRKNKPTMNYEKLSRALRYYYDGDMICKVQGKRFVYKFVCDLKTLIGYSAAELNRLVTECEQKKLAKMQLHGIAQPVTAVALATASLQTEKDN
Summary of the method: as §1

ELF1 = ELF1 (Homo sapiens, UniProt P32519 1-619)
Summary of the method: as §1

EHF = target: T3, EHF (Homo sapiens, UniProt Q9NZC4 1-300)
T3 sequence: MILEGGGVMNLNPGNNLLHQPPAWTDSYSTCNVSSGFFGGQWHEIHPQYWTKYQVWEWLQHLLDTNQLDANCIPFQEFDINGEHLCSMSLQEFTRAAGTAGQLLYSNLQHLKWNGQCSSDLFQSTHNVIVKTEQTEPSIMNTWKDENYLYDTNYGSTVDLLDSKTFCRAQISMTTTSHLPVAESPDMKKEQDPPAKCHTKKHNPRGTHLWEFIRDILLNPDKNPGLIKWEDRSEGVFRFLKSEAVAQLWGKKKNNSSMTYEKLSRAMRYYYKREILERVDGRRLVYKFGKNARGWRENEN
Summary of the method: as §1

SPIB = SPIB (Homo sapiens, UniProt Q01892 1-262)
Summary of the method: as §1

FEV = target: T4, FEV (Homo sapiens, UniProt Q99581 1-238)
T4 sequence: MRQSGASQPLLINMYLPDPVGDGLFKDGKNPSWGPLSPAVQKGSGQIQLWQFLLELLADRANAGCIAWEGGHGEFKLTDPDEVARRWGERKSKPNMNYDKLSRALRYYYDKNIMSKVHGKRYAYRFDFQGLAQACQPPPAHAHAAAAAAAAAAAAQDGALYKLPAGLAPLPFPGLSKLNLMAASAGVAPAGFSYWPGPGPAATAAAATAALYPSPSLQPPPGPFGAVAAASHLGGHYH
Summary of the method: as §1

ETV5 = ETV5 (Homo sapiens, UniProt P41161 1-510)
Summary of the method: as §1

ELF4 = ELF4 (Homo sapiens, UniProt Q99607 1-663)
Summary of the method: as §1

ELK4 = target: T5, ELK4 (Homo sapiens, UniProt P28324-2 1-405)
T5 sequence: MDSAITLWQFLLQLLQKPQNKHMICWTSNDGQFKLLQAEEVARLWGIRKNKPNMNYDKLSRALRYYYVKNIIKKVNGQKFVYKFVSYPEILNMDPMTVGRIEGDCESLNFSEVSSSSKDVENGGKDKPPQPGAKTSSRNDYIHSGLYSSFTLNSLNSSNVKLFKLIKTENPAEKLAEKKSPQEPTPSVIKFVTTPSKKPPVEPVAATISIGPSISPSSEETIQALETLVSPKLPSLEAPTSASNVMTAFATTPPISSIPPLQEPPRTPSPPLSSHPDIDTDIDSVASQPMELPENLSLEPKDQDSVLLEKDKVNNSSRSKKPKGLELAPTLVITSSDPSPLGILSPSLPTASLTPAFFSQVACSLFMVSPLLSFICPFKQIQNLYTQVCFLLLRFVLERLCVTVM
Summary of the method: as §1

ETV2 = target: T6, ETV2 (Homo sapiens, UniProt O00321 1-342)
T6 sequence: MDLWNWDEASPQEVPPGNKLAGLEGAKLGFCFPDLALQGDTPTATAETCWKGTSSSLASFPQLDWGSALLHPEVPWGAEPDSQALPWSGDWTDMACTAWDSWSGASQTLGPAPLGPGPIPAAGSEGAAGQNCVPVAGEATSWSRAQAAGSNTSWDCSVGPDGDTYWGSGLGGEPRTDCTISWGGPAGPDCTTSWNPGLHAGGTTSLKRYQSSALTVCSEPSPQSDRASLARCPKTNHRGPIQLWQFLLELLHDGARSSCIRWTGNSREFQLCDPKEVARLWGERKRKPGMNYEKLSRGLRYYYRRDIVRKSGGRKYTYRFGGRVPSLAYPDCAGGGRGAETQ
Summary of the method: as §1

ELF3 = target: T7, ELF3 (Homo sapiens, UniProt P78545 1-371)
T7 sequence: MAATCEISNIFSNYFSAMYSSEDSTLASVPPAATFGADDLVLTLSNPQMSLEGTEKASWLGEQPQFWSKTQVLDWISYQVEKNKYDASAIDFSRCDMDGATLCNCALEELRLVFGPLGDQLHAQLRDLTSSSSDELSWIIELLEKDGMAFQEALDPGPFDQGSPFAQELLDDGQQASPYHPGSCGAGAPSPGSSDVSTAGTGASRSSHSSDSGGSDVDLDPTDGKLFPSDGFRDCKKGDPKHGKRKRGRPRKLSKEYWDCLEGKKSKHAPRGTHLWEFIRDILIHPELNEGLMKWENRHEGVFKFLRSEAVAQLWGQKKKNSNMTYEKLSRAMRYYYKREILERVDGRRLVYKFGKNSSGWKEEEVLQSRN
Summary of the method: as §1

ETV1 = ETV1 (Homo sapiens, UniProt P50549 1-477)
Summary of the method: as §1

ERF = target: T8, ERF (Homo sapiens, UniProt P50548 1-548)
T8 sequence: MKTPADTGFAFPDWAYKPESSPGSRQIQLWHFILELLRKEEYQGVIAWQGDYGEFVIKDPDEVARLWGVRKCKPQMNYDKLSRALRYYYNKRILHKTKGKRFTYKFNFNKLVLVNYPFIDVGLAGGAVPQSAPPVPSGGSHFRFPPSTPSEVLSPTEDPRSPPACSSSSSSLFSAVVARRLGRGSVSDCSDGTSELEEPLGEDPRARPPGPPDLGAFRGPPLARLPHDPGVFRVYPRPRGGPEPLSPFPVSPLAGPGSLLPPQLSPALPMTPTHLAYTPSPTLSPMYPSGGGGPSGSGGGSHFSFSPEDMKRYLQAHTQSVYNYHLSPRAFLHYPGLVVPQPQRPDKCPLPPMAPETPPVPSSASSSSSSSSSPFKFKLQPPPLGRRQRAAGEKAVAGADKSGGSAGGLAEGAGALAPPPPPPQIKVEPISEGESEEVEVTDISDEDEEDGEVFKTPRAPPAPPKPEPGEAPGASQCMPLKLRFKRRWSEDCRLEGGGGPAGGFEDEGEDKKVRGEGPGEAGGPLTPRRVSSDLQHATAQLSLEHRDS
Summary of the method: as §1

ETS2 = target: T9, ETS2 (Homo sapiens, UniProt P15036 1-469)
T9 sequence: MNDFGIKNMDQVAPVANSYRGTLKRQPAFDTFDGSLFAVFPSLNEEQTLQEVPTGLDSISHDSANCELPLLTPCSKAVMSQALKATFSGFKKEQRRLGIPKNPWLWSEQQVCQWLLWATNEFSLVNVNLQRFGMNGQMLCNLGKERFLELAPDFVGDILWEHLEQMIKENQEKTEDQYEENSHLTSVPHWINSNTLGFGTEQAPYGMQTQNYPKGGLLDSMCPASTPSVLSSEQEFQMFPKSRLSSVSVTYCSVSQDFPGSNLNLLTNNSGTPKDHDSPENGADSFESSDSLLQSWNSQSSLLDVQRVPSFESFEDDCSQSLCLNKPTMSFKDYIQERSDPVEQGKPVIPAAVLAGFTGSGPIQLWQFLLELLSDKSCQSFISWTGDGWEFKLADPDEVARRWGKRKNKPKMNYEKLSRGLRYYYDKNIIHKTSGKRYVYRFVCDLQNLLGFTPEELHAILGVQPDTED
Summary of the method: as §1

ETV3 = target: T10, ETV3 (Homo sapiens, UniProt P41162-2 1-143)
T10 sequence: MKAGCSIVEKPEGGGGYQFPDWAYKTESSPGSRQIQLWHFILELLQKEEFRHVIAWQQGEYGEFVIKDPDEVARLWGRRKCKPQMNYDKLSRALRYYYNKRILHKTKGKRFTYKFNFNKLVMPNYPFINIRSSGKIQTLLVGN
Summary of the method: as §1

ETV6 = ETV6 (Homo sapiens, UniProt P41212 1-452)
Summary of the method: as §1

Chain of ELF4 (Q99607 whole entry): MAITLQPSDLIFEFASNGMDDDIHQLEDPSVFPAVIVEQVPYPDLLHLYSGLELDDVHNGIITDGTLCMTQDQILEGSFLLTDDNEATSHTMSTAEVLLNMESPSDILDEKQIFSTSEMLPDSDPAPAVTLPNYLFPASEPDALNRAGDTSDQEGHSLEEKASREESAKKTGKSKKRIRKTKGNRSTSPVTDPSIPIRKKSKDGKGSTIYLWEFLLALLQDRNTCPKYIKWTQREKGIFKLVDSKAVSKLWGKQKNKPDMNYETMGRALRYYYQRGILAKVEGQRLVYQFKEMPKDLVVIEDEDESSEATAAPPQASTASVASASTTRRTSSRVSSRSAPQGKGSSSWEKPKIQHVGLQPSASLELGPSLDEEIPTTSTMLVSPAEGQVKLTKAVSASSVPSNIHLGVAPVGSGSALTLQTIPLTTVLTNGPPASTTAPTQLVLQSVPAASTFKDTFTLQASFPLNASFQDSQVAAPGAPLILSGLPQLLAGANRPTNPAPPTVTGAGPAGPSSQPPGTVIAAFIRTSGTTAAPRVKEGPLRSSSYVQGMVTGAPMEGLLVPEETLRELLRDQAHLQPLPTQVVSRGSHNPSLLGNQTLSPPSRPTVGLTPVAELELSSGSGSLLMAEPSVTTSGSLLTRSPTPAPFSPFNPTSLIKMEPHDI
Chain of ETV5 (P41161 whole entry): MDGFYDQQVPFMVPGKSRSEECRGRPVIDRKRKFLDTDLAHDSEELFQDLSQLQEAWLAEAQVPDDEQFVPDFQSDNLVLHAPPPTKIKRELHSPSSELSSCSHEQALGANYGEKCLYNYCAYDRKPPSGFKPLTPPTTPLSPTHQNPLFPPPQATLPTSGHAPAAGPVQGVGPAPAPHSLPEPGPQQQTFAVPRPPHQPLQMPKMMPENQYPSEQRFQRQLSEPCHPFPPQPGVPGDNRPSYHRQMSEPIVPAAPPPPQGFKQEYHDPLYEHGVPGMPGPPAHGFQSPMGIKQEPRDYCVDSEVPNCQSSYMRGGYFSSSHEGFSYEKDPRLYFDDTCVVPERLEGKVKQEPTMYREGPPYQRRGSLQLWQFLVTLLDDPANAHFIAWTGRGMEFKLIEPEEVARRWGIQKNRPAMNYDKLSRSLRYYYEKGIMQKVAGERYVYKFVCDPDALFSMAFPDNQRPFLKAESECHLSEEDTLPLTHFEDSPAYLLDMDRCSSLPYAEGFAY
Chain of ELF1 (P32519 whole entry): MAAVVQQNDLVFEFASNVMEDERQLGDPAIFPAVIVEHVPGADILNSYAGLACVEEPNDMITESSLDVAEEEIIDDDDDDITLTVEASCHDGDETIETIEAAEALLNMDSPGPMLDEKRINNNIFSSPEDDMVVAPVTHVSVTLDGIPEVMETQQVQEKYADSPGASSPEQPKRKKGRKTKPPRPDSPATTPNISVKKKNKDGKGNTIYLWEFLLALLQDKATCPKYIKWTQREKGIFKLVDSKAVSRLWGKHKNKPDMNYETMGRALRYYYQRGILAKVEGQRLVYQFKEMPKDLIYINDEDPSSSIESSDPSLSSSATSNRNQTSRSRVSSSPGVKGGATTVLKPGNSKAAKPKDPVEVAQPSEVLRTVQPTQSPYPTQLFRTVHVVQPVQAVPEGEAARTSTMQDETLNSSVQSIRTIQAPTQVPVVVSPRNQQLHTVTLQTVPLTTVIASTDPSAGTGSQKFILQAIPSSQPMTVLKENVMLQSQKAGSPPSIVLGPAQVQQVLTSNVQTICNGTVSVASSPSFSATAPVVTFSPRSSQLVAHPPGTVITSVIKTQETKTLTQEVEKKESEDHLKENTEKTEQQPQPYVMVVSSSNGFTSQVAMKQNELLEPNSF
Chain of ETV1 (P50549 whole entry): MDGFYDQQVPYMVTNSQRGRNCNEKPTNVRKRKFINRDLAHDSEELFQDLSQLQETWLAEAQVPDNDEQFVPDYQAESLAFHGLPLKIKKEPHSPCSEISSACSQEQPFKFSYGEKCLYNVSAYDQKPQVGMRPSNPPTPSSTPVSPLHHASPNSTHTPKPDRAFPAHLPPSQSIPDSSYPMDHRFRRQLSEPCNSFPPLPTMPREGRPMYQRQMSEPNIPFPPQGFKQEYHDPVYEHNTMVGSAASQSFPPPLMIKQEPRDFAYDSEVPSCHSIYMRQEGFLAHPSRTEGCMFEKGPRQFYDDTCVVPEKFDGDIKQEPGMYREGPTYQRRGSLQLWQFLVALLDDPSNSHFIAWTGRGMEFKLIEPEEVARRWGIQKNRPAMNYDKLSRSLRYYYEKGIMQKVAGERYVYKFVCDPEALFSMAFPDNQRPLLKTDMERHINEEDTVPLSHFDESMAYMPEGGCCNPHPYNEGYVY
Chain of SPIB (Q01892 whole entry): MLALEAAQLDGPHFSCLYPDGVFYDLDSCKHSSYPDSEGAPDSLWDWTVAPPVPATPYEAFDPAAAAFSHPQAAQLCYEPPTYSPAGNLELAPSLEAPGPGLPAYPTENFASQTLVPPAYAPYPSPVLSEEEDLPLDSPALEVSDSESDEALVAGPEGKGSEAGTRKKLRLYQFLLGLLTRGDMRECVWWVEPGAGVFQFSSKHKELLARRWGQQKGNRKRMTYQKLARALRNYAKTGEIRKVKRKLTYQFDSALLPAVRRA
Chain of ETV6 (P41212 whole entry): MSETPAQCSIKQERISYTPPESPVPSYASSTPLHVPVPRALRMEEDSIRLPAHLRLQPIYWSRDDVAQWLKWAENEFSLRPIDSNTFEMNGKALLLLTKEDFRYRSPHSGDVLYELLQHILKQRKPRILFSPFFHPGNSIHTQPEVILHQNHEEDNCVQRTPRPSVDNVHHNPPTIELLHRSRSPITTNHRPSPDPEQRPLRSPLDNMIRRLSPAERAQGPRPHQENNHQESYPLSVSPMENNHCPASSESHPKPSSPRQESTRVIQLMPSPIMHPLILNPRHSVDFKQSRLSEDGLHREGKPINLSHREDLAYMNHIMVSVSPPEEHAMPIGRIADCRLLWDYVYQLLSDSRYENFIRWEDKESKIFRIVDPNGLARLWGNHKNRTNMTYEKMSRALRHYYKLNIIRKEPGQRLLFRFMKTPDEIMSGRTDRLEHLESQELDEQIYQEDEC

AGCAAA
binding signal (ELK1): 1.04 fold enrichment (6-mer frequency, TF over GST control)
binding signal (GABPA): 1.06 fold enrichment (6-mer frequency, TF over GST control)
binding signal (ELF1): 1.07 fold enrichment (6-mer frequency, TF over GST control)
binding signal (EHF): 1.03 fold enrichment (6-mer frequency, TF over GST control)
binding signal (SPIB): 1.04 fold enrichment (6-mer frequency, TF over GST control)
binding signal (FEV): 1.02 fold enrichment (6-mer frequency, TF over GST control)
binding signal (ETV5): 1.07 fold enrichment (6-mer frequency, TF over GST control)
binding signal (ELF4): 1.05 fold enrichment (6-mer frequency, TF over GST control)
binding signal (ELK4): 1.05 fold enrichment (6-mer frequency, TF over GST control)
binding signal (ETV2): 1.17 fold enrichment (6-mer frequency, TF over GST control)
binding signal (ELF3): 1.21 fold enrichment (6-mer frequency, TF over GST control)
binding signal (ETV1): 1.09 fold enrichment (6-mer frequency, TF over GST control)
binding signal (ERF): 1.05 fold enrichment (6-mer frequency, TF over GST control)
binding signal (ETS2): 1.02 fold enrichment (6-mer frequency, TF over GST control)
binding signal (ETV3): 1.06 fold enrichment (6-mer frequency, TF over GST control)
binding signal (ETV6): 1.05 fold enrichment (6-mer frequency, TF over GST control)

From PMC7862700, “An all-to-all approach to the identification of sequence-specific readers for epigenetic DNA modifications on cytosine”
